This is an account of results in PubChem BioAssay AID2289 (National Center for Advancing Translational Sciences (NCATS), 2010).

Hit rate of the full screen: of about 340,000 compounds, about 3,300 (0.97%) were called active. About 9% were inconclusive and are not listed. The call rests on the fitted dose curve; in most records, active means well fitted inhibition curve with a large enough effect; inconclusive means small, poorly fitted or top-dose-only effect, or effect the other way; inactive means flat fitted curve, though single readings scatter. Some of the results follow.
Potency means the concentration at half of the fitted maximal effect.

This test can be described thus: qHTS Assay for Modulators of miRNAs and/or Inhibitors of miR-21. Further: nearly all actives have a fitted effect of over 55% in size. Conditions: HeLa miR-21-FLuc reporter, luciferase luminescence, 48 h; actives lower the signal. From the text: MLSCN Grant: 1 R21 NS059478-01 Assay Provider: Qihong Huang, The Wistar Institute NCGC Assay Overview: MicroRNAs (miRNAs) are endogenously encoded small (~20-25 nucleotides), nonprotein-coding RNAs that are involved in post-transcriptional repression of target messenger RNAs (mRNAs) (Le and Hannon, 2004). Estimated to be involved in the regulation of 30% of all protein-coding mRNAs (Filipowicz et al., 2008), miRNAs play a significant role in many biological processes including cellular differentiation and tissue development (Ghildiyal and Zamore, 2009).
NCGC Assay Protocol Summary: Reagents: HeLa cells stably expressing firefly luciferase (FLuc) under the control of a CMV promoter (upstream) and a miR-21 binding sequence directly downstream of the gene. These cells endogenously express miR-21. Control compounds used were compound C3 (provided by collaborator), N6-phenyladenosine (MP Biomedicals, 0215379625), and DMSO. Assay Summary: 6uL of HeLa miR-21-FLuc cells in assay buffer (DMEM, Invitrogen #21063-029; 10% FBS, HyClone #SH30071.03) were dispensed at 2000cells/well (3.3 x 10^5 cells/mL) into Greiner solid-white TC-treated 1536-well plates using a Multidrop Combi (Thermo Fisher Scientific). Plates were incubated for one hour at 37 degree Celsius, 95% humidity, 5% CO2. These assay plates were then treated with 23nL of compound or DMSO using a Kalypsys pin tool, which allows for delivery of a 24-point titration of each compound to the assay plate, with a final compound concentration ranging from approximately 40uM to 5pM. Assay plates were then incubated for 48 hours. After incubation, plates were allowed to come to RT for one hour prior to delivery of 3uL of 3X luciferase detection reagent. After a 15 minute incubation to allow for cell lysis, luciferase activity was measured using a ViewLux CCD imager (PerkinElmer), with an average exposure time of 2-12 seconds. Keywords: NIH Roadmap, MLPCN, MLSMR, qHTS, miR-21, microRNA, firefly luciferase, FLuc.
In general terms: Quantitative high-throughput screening tests each substance at several concentrations.
Consider `Cc1cc(N2CCOCC2)n2ncc(-c3ccccc3Cl)c2n1`, for which the Potency was 1.65 µM (active). As for `CCOc1ccc(N=C(/C(C(=O)C(=O)N2CCOCC2)=C(\O)c2ccccc2)c2ccccc2)cc1`, the Potency was 3.69 µM (active). Then `Clc1ccc2oc(-c3ccccc3)cc(=NCCCN3CCOCC3)c2c1`, with 4.14 µM (active); and `CCC(=O)Nc1ccc2c(c1)ncn2-c1ccc(OC)cc1`, with 16.5 µM (active); and `Cc1ccc(-c2nc(C#N)c(NCc3ccco3)o2)cc1`, with 4.14 µM (active). For `Clc1ccccc1-c1nnc(COc2ccccc2)o1`, the Potency is 5.85 µM (active). On to `O=C(NCCc1cccs1)c1ccc(Cl)c(Cl)c1`, for which the Potency is 2.07 µM (active).

For `C#Cc1cccc(NC(=O)c2ccc(Cl)cc2Cl)c1`, the Potency was 1.17 µM (active). Then `NC(=O)c1ccccc1NC(=O)c1ccc(-c2ccc(Br)cc2)o1`, with 1.17 µM (active); and `O=C(NCCc1ccccc1)Nc1ccc(Cl)cc1`, with 1.65 µM (active). As for `CC(/C=C/c1ccc(OCc2ccccc2)cc1)=N\O`, the Potency is 2.07 µM (active). Next, `c1cn2c(NC3CCCC3)c(-c3ccc(N4CCOCC4)cc3)nc2cn1`: 6.56 µM (active). With `COc1ccc(C(=O)/C=C/Nc2ccc(C)cn2)cc1OC`, the Potency was 1.65 µM (active). Then `CC(=O)Oc1ccc(C(=O)[C@H]2[C@H]3C(=O)N(c4ccc5ccccc5c4)C(=O)[C@H]3[C@@H]3C=CC=NN32)cc1`, with 6.56 µM (active); and `CC1CCc2sc3nc(N4CCN(CCO)CC4)n4ncnc4c3c2C1` (stereo not given), with 13.1 µM (active); and `COc1cccc(NC(=O)c2c(-c3ccc(C)cc3)nnc3ccccc23)c1`, with 4.65 µM (active). With `CC(C)(C)c1nnc(NC(=O)c2ccc3c(c2)OCO3)s1`, the Potency is 1.47 µM (active). Then `O=C(O)c1cc(N/N=C/c2ccc(OCc3ccccc3)cc2)ccc1Cl`, with 1.17 µM (active). With `Cn1c(=O)c(/C=C/c2ccccc2)nc2ccccc21`, the Potency is 2.07 µM (active). Next, `O=c1[nH]cnc2scc(-c3ccc(-c4ccccc4)cc3)c12`: 0.521 µM (active); `c1ccc(Nc2nnc(-c3cccc4ccccc34)o2)cc1`: 1.85 µM (active); `Cc1ccsc1C(=O)OCC(=O)NCCC1=CCCCC1`: 18.5 µM (active). On to `COc1ccc(OCCn2c(=O)sc3ccccc32)cc1`, for which the Potency was 14.7 µM (active). Next, `CCN(CC)S(=O)(=O)c1ccc2oc(Nc3ccccc3)nc2c1`: 9.27 µM (active). Consider `CCCNC(=O)/C=C/c1ccc(C(C)C)cc1`, for which the Potency is 16.5 µM (active). Then `Nc1nc(N2CCN(c3ccccn3)CC2)nc2ccccc12`, with 6.56 µM (active). Then `Cc1ccc(-c2cc(NC(=O)c3ccccc3Cl)on2)cc1`, with 2.61 µM (active).

For `COc1ccc(C(=O)N/N=C(/C)c2ccc(N3CCCCC3)cc2)cc1`, the Potency was 8.26 µM (active). As to `Clc1ccc(-n2ncc3c(N4CCCC4)ncnc32)cc1`, the Potency is 0.0656 µM (active). Then `CC(=O)C(/C=N/c1cc(-c2ccc(C)cc2)nn1-c1ccccc1)=C(\C)O`, with 1.47 µM (active); and `O=C(O)c1cc(N/N=C/c2cccc3ccccc23)ccc1Cl`, with 3.29 µM (active). Then `O=C(Nc1cc2c(cc1Cl)OCCCO2)c1ccc(F)cc1`, with 3.69 µM (active); and `O=C(O)c1ccc(/C=C/c2ccc3cccc(O)c3n2)cc1`, with 4.14 µM (active). As to `O=C(Cn1nnc(-c2ccc3c(c2)OCO3)n1)Nc1ccccc1C(=O)O`, the Potency is 14.7 µM (active). Then `O=C(Nc1cccc(F)c1)Nc1ccc2c(c1)CCC2`, with 0.736 µM (active). For the molecule `O=C(N/N=C/c1ccc(N2CCOCC2)cc1)c1cccs1`, the Potency was 3.29 µM (active). Regarding `CC(=O)c1sc(NC(=O)c2ccc(C(C)(C)C)cc2)nc1C`, the Potency is 0.826 µM (active).

As for `COc1nccnc1NS(=O)(=O)c1ccc(NCc2cc(Br)ccc2O)cc1`, the Potency was 18.5 µM (active). Then `O=C(O)c1ccc(N/N=C/c2cccc3cccnc23)cc1`, with 0.369 µM (active); and `Cc1ccnc(SCC(=O)N2CCc3ccccc32)n1`, with 7.36 µM (active). Take `COc1ccccc1/C=C/C(=O)N1CCC(c2ccccc2)C1` (stereo not given): the Potency is 2.93 µM (active). Then `Cc1cccc(C)c1Nc1nnc(SCc2nc3ccccc3s2)s1`, with 4.65 µM (active). Next, `Nc1ccc(O)c2c(=O)cc(-c3ccccc3Cl)oc12`: 3.29 µM (active); `COc1ccc(C2=NN(S(C)(=O)=O)C(c3ccc4nccnc4c3)C2)cc1` (stereo not given): 7.36 µM (active); `COc1ccc(N=Cc2nc(-c3ccccc3)oc2OC(=O)c2ccccc2)cc1`: 1.85 µM (active). Consider `FC(F)(F)c1ccnc(Oc2ccc(C3=NCCS3)cc2)c1`, for which the Potency is 1.65 µM (active). Next, `CCn1c(C)cc(C=C2C(=O)c3ccccc3C2=O)c1C`: 13.1 µM (active). Then `O=C(O)c1ccc(-c2nnc(-c3ccccc3)o2)cc1`, with 0.329 µM (active); and `CNc1oc(/C=C/c2cccc(OC)c2)nc1C#N`, with 2.93 µM (active); and `Nc1ccc2c(c1)sc1ccccc12`, with 6.56 µM (active).

For `CN(c1ccccc1)S(=O)(=O)c1nnc(NC(=O)c2cccs2)s1`, the Potency is 0.117 µM (active). Then `NC1=NC(=O)/C(=C/c2cn(Cc3ccccc3)c3ccccc23)S1`, with 9.27 µM (active); and `CCc1nc(NC(C)(C)C)c2cnn(-c3ccccc3)c2n1`, with 7.36 µM (active).

`Cc1ccc2cc(NC(=O)c3ccccc3C)ccc2n1`: the Potency was 5.85 µM (active). Next, `Cc1ccc(C2=NNC3(CCOC(C)(C)C3)S2)cc1` (stereo not given): 3.69 µM (active).
